Assay outcomes as filed in PubChem.
The sample as a whole holds a higher share of hits than the screen did.
Pf Dd2 inh – blocks in vitro growth of P. falciparum Dd2. P. falciparum Dd2 growth, SYBR Green, 72 h. 120,000 compounds, 4.3% hits. Potency, µM (doses to about 28.9 µM), usual class: inhibitors. AID 1347417; active = well fitted inhibition curve with a large enough effect; note: nearly all actives have a fitted effect of over 65% in size
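Readout: SYBR Green fluorescence, 485 nm excitation, 535 nm emission, after ~16 h lysis at 37C. Before that, Dd2-infected red cells (2.5% hematocrit) grew 72 h with compound, 29 uM top final concentration.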
Of the large screens only hits and unclear results are named; the others gave an inactive call.

CC(C)[C@@H]1CN(C(=O)c2cccc(Cn3cccn3)c2)C[C@H]1NC(=O)N(C)C	none
CSCC(=O)N1C[C@@H](NC(=O)Nc2cccc(SC)c2)C[C@H]1C(=O)N[C@@H](CCS(C)(=O)=O)C(N)=O	none
Cc1nn2c(c1-c1ccccc1Oc1ccccc1)N(Cc1cccc(C#N)c1)CCC2	none
Cc1nn(CCC#N)c(C)c1[C@@H]1C=C[C@@H](NCc2ccc(F)cc2)C1	none
COc1cc(OC)c(NC(=O)c2cnn(-c3cccc(Cl)c3C)c2C2CCN(C(=O)OC(C)(C)C)CC2)cc1Cl	Pf Dd2 inh 3.5µM
O=[N+]([O-])c1cccc(-c2noc([C@@H]3C[C@@H](O)CN3Cc3cccs3)n2)c1	none
C(Cc1noc(C2CNC2)n1)OCC1CC1	Pf Dd2 inh 5µM
COCCN1CCN(C[C@@H]2C=C(C)[C@H](Cc3nnc(-c4ccc(N(C)C)cc4)o3)C[C@H]2C(C)C)CC1	Pf Dd2 inh 4µM
Cc1ccc(-c2cnc([C@@H]3COCCN3C)[nH]2)cc1	none
Cc1nn(-c2ccc(F)cc2)c(Oc2ccc(F)cc2F)c1CCC(=O)N1CCCC1	none
Cc1ccc(CSC2=Nc3ccccc3C3=NC(CCC(=O)NCCc4ccccc4)C(=O)N23)cc1 (stereo unspecified)	Pf Dd2 inh 10µM
O=C1NC(=NC2CCCC2)C2(CCN([S+](=O)([O-])c3cccc(C(F)(F)F)c3)C2)N1c1cc(F)cc(F)c1 (stereo unspecified)	none
O=C(NCCc1cccs1)C1CCCN(c2cnn(Cc3ccccc3)c(=O)c2)C1 (stereo unspecified)	none
O=C1CCN(Cc2cccnc2)CCCC(C(=O)NC2CCN(Cc3ccccc3)CC2)CCN1 (stereo unspecified)	none
Cc1ccc(NC(=O)N2CCC(Oc3ncccc3C(=O)N(C)C)C2)cc1 (stereo unspecified)	none
O=C1c2c(nc(COc3cc(F)cc(F)c3)n2Cc2ccccc2)NCCN1Cc1ccccc1	none
COCC(=O)N1CCC(Oc2ccccc2C(=O)N(C)Cc2ncccc2C)CC1	none
CN1CC(=O)N(C2CNC2)Cc2c(NC3CC3)ncnc21	none
CCc1nc2c(c(-c3ccc(O)cc3)n1)CN(Cc1ccccc1OC)CC2	none
O=C1NCCCCCCN(C(=O)Nc2ccccc2F)[C@H]2C[C@H](c3nc(-c4cccnc4)no3)C[C@@H]12	none
CC(=O)N1CCc2c(sc3c2c(=O)n(Cc2ccccc2)c(=O)n3Cc2cc(C)ccc2C)C1	none
CCN1CCC(CCNC(=O)C2CCN(C(=O)N3CC4CC(C3)[C@H]3CCCC(=O)N3C4)CC2)CC1 (stereo partly specified)	none
COc1cc2nc(NCc3ccccc3)n3nc(-c4ccccc4)nc3c2cc1OC	Pf Dd2 inh 0.32µM
COc1cccc(Nc2nc(-c3ccccc3)c3cc(C)ccc3n2)c1	Pf Dd2 inh 10µM
CCOC(=O)c1cc(-c2ccccc2)n(-c2cccc(C(=O)Nc3cccc(C)c3)c2)c1C	Pf Dd2 inh 11µM
COc1ccc(C2(C(=O)N(C)Cc3ccc(F)cc3)CCOCC2)cc1	none
CCc1ccc(NC(=O)N2CCC(N3CC4CC(C3)[C@H]3CCCC(=O)N3C4)CC2)cc1 (stereo partly specified)	none
COc1c(Cl)cc(C(=O)Nc2cc(-c3nc4ccccc4[nH]3)ccc2C)cc1Cl	none
CC(C)c1nnc(C2CN(C(=O)CCc3nc4ccccc4[nH]3)CC23CCOCC3)o1 (stereo unspecified)	none
O=C(NC1C[C@H]2CC[C@@H](C1)N2C(=O)CCCc1ccccc1)c1ccc(F)cc1 (stereo partly specified)	Pf Dd2 inh 8.91µM
N#Cc1cccc(S(=O)(=O)N2CCc3n[nH]c(=O)n3CC2)c1	none
O=C(Nc1ccc2c(N3CCCCC3)ncnc2c1)c1ccc(F)cc1	Pf Dd2 inh 3.2µM
O=C(NCCN1CCCC1)C1Cn2cccc2C(=O)N1Cc1ccccc1 (stereo unspecified)	none
O=C(CN1CC2CC(C1)[C@H]1CCCC(=O)N1C2)NCCN1CCCCC1 (stereo partly specified)	none
Cn1c(C(=O)NCc2ccoc2)nc2nc(-c3ccccc3)c(Cl)cc21	none
COc1ccc(CC(=O)N[C@@H]2CN(c3ccccn3)C[C@H]2CN(C)C)cc1OC	none
O=C(O)C1CCc2nnc(C3CCN(C(=O)c4cccc(Cl)c4)C3)n21 (stereo unspecified)	none
Cc1cc(F)ccc1-c1[nH]nc2ncc(-c3ccsc3)nc12	none
CN(C)c1ccc(CN2CCCC3(CC(c4ccccn4)=NO3)C2)cc1 (stereo unspecified)	none
COCCN1C(=O)c2ccccc2C(C(=O)Nc2cc(OC)ccc2OC)C12CCCC2 (stereo unspecified)	none
O=C(c1cnccn1)N1CCC2(CN[S+](=O)([O-])c3cnccc3O2)C1 (stereo unspecified)	none
CCCC1=Nc2cc(C(=O)NCCc3ccc(OC)cc3OC)ccc2Sc2ccccc21	none
CCOCc1nc(C2CCCN(C(=O)COc3ccccc3)C2)no1 (stereo unspecified)	none
COc1ccc(CNC(=O)c2nc3nc(-c4ccccc4)c(Cl)cc3n2C)cc1OC	none
O=C(NCc1ccc(N2CCOCC2)cc1)C1CCN(c2cnc3nccnc3c2)CC1	none
CCN1CCC(N(Cc2ccc(F)cc2)C(=O)Nc2cccc(C(F)(F)F)c2)CC1	Pf Dd2 inh 13µM
CN(C)c1ccc(C(=O)N2CC[C@@H](CC(=O)O)[C@@H](CCN3C[C@@H]4C[C@H](C3)c3cccc(=O)n3C4)C2)cc1	none
COc1cccc(CN2CCC(N3Cc4cnc(C)n4C3=O)CC2)c1	none
COc1ccc(C(=O)N2Cc3ccccc3CC23CCCN(C(=O)CN)C3)cc1 (stereo unspecified)	none
